PubChem BioAssay AID598 (SRMLSC, 2007)
Out of some 85,000 compounds screened, about 5,100 (6%) were called active.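 The calls were made as follows: active = viability at or below 40%; inactive = viability above 40%.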 What follows is part of a selection rich in actives, with near analogues and random picks from the rest.

Assay: H69AR cell viability reduction – human, 86K library, primary screen (AID 598);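 also: multidrug resistant small cell line overexpressing MRP-1 efflux transporter; 100% = mean luminescence of untreated control wells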
Settings: H69AR lung tumor viability, ATP luminescence, 72 h; at 10 µM; stronger effect = lower value

Structure (SMILES) | viability
COc1ccc(-c2cc(C(=O)NCc3ccco3)no2)cc1OC | 100% (inactive)
CCOC(=O)Cn1c(N)c(C(=O)OC)sc1=S | 105% (inactive)
COc1ccc(OC)c(-n2nnnc2SCC(=O)Nc2cc(C)ccc2OC)c1 | 75.6% (inactive)
CCN(CC)C(=O)CN(c1cccc(OC)c1)S(=O)(=O)c1ccc(C)cc1 | 82.3% (inactive)
CC(C)=C1SC(N2CCN(c3cccc(C)c3)CC2)=NC1=O | 96.9% (inactive)
CCCCCCSc1nsc(N)n1 | 82.7% (inactive)
COc1cccc2sc(Nc3nc(C)c(C(C)=O)s3)nc12 | 32.5% (active)
Nc1c(C(=O)NCc2ccccc2)nnn1Cc1cccc(Cl)c1 | 26.7% (active)
Cc1ccc(C(=O)Nc2ccccc2C(=O)NC2CCCCC2)cc1S(=O)(=O)N1CCOCC1 | 73% (inactive)
COc1ccc(NC(=O)/C(Cl)=C(/Cl)S(=O)Cc2ccc(C)cc2)cn1 (configuration not stated) | 0.7% (active)
CCc1ccc(NC(=O)CN2C(=O)CSC2=O)cc1 | 93% (inactive)
CCN(CC)C(=O)CSc1ncnc2c1cnn2-c1ccccc1 | 86.5% (inactive)
CC(Cc1cccs1)NC(=O)NC1CCCCC1 (configuration not stated) | 87% (inactive)
COc1ccc(-c2nnc(SCC(=O)c3ccc4c(c3)OCCO4)o2)cc1 | 102% (inactive)
CCCc1[nH]nc2c1C(c1ccc(OC(=O)c3ccco3)cc1)C(C#N)=C(N)O2 (configuration not stated) | 97.7% (inactive)
CCOC(=O)C(C)n1cnc2sc(C)c(C)c2c1=O (configuration not stated) | 89.3% (inactive)
O=C(CCN1c2ccccc2Sc2ccccc21)Nc1ccccc1 | 70.8% (inactive)
COc1cccc(C(=O)c2cc3ccc(O)cc3oc2=O)c1 | 68.4% (inactive)
CCOC(=O)Cc1csc(NC(=O)Nc2ccccc2)n1 | 96.7% (inactive)
Cc1coc2c(O)cc3c(c12)OC1(N2CCCCC2)C(=O)NCCCC31 (configuration not stated) | 1.27% (active)
CCN1C(=O)/C(=C\N2CCOCC2)SC1=S | 86.2% (inactive)
CCOC(=O)c1sc(C)c2c1NC(C)(c1cccc3ccccc13)NC2=O (configuration not stated) | 103% (inactive)
Cc1nn(CC(=O)Nc2ccc3c(c2)nc(CN2CCCCC2)n3C)c(=O)c2ccccc12 | 104% (inactive)
Cc1ccc(S(=O)(=O)NCC(C)NS(C)(=O)=O)cc1 (configuration not stated) | 95.2% (inactive)
CCc1ccccc1NC(=O)CN(C)S(=O)(=O)c1ccc2c(c1)c(=O)n(C)c(=O)n2C | 88.5% (inactive)
Cn1c(C(=O)NCCN2CCc3ccccc3C2)cc2c(=O)[nH]c3ccccc3c21 | 61.7% (inactive)
Cc1cc(C)c2c(c1)cc(C)c1nnc(SCC(=O)Nc3cc(C)on3)n12 | 16.8% (active)
